This note sets out measurements from PubChem BioAssay (NCATS).

Inconclusive results are not listed. Active and inactive are the calls of the source. Unless noted, calls follow the shape of the dose curve; as a rule, active = well fitted curve in the direction sought with a large enough effect; inconclusive = small, poorly fitted or top-dose-only effect, or another doubt; inactive = no such curve, though single readings can be large; an effect the other way counts as inactive or inconclusive. Where only a bound is given, the exact number is not on record here.

Test [1] concerns the target Glucocorticoid receptor (Homo sapiens) (UniProt P04150). Description: GR-EFC Redistribution (AID 451; calls by dose curve; also: potency is read from the fitted curve at half-maximal effect). Conditions: CHO-K1 GR-EFC translocation, beta-gal luminescence, 2 h. The procedure, abridged:
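Translocation of GR-ED fusion to nuclear EA restores b-gal, read by luminescence after 1 h room-temperature detection. Engineered CHO-K1 biosensor cells, 1,000/well, exposed 2 h at 37 C to titrations up to 46 uM final.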

In test [2] the target is Mitogen-activated protein kinase 10 (Mus musculus) (UniProt Q61831). Description: JNK3 AlphaScreen Assay (AID 530; active = well fitted curve in either direction with a large enough effect, not every such curve was filed as active;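 also: kinase came from lysate of stimulated human HepG2 cells; signal reports phosphorylation of biotinylated GST-cJun 1-79 at Ser73 with 10 µM ATP; % is scaled to controls: 0 for no effect and ±100 for the full control effect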). The method in brief: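 Kinase buffer: 20 mM Tris-HCl pH 7.6, 10 mM MgCl2, 1 mM DTT, 0.1 mM Na3VO4, 0.01% Tween-20; ATP 10 uM. Substrate biotin-GST-cJun(1-79), enzyme from activated HepG2 lysates. Detection by Ser73 phospho-antibody AlphaScreen.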
The nature of test [3]: qHTS Assay for Lipid Storage Modulators (AID 1519; calls by dose curve). Conditions: Drosophila S3 cells, BODIPY lipid droplet/cell ratio, laser cytometry, cells loaded with oleic acid; for activity change, negative = inhibition: at 57.5 µM (top of the series). The procedure, abridged:
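Cells seeded at 5,000 per well were treated with compounds over a concentration series and loaded with oleic acid (400 uM, as added). Lipid droplet fluorescence (488 nm excitation, 500-530 nm channel) was read by laser-scanning cytometry and normalized to 20 uM Triacsin C.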

In test [4] the target is Ubiquitin carboxyl-terminal hydrolase 1 (Homo sapiens) (UniProt O94782). The experiment in a line: Inhibitors of USP1/UAF1: Pilot qHTS (AID 504865).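 Also: rhodamine fluorescence freed from ubiquitin-rhodamine substrate followed over time; top concentration of the series differs between compounds; % is scaled to controls: 0 for no effect and ±100 for the full control effect; nearly all actives have a fitted effect of over 35% in size.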 The procedure, abridged:
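USP1/UAF1 complex at 1 nM preincubated 15 min at room temperature with compound, then Ub-Rho substrate added at 150 nM final. Fluorescence (480/540 nm) read kinetically in 50 mM HEPES pH 7.8, 0.5 mM EDTA, 1 mM TCEP, 0.1 mg/ml BSA, 0.01% Tween-20.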

Test [5] concerns the target DNA dC->dU-editing enzyme APOBEC-3G (Homo sapiens) (UniProt Q9HC16). Description: qHTS for inhibitors of Vif-A3G interactions: Validation (AID 588379). Also: 0% is about no effect. The procedure, abridged: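 Yellow fluorescence (Ex 488, Em 500-530) of Vif-coexpressing HeLa A3G-eYFP cells, scanned by Acumen cytometer, reports blocked A3G degradation. Cells plated at 700/well overnight at 37 deg C before compound addition, then a further overnight compound incubation at 37 deg C.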

Test [6] has as its system Zika virus NS2B-NS3 protease. The experiment in a line: Primary screen GU AMC qHTS for Zika virus inhibitors (AID 1347154).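 Also: 0% = no-inhibitor control and -100% = no-enzyme control; nearly all actives have a fitted effect of over 70% in size.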 The procedure, abridged:
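Fluorogenic AMC-substrate cleavage by noncovalent NS2B-NS3 protease complex (25 nM, pH 8.0 Tris buffer with Tween 20) followed for 15 minutes at room temperature (~20% conversion). Percent inhibition from ex340/em450 signal change, fitted by 4-parameter Hill equation.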

Test [7] is described as follows: Primary qHTS for small molecule stabilizers of the endoplasmic reticulum resident proteome: Secreted ER Calcium Modulated Protein (SERCaMP) assay (AID 1508630). Also: % is scaled to controls: 0 for no effect and ±100 for the full control effect. The procedure, abridged:
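The SH-SY5Y reporter protocol was run at 3 concentrations up to 38.3 uM (primary) or 11 concentrations (follow-up): 16 h compound, 100 nM thapsigargin for 4 h, then extracellular luciferase luminescence.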

Test [8] concerns the target Cytochrome P450 1A2 (Homo sapiens) (UniProt P05177). The experiment in a line: p450-cyp1a2 (AID 410; calls by dose curve; also: potency is read from the fitted curve at half-maximal effect). The method in brief:
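20nM CYP1A2, 100uM Luciferin-ME (=Km), 100mM KPO4; cpd 10 min RT; +NADPH regen, 60 min RT; stop/detect 20 min; luminescence. Normalized to furafylline 57 uM = full inhibition.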

In test [9] the target is Glucocorticoid receptor (Homo sapiens) (UniProt P04150). Description: GR-GFP Redistribution (AID 450;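 active = compounds whose dose series gives a full or clear partial fitted curve of increased nuclear translocation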; also: potency is read from the fitted curve at half-maximal effect). Conditions: U2OS GR-GFP nuclear translocation, laser cytometry, 2 h.
Glucocorticoid receptor (Homo sapiens), sequence (P04150 whole entry, looked up, the tested form may be a part): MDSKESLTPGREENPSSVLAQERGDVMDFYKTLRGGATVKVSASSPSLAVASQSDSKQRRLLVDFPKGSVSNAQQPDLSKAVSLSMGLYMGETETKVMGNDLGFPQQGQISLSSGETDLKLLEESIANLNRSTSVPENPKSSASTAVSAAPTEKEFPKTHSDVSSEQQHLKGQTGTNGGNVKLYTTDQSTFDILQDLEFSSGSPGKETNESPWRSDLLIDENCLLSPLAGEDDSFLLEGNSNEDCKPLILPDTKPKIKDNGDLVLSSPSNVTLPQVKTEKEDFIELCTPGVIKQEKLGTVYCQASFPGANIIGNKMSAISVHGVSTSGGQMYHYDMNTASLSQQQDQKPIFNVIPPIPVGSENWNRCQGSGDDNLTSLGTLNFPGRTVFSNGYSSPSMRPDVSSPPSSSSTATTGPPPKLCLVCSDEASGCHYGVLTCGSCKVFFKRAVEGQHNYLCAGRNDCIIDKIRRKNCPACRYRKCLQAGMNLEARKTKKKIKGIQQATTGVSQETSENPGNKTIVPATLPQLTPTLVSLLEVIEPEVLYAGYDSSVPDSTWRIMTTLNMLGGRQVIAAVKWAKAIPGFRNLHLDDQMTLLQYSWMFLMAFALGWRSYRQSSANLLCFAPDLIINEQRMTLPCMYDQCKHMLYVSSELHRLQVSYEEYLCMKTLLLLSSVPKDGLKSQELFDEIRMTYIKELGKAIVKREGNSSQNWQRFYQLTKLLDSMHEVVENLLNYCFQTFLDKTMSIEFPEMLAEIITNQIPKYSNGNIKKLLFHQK
A short description of test [10]: AP1 Signaling Pathway (AID 357; active = well fitted curve in either direction with a large enough effect, not every such curve was filed as active;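 also: ME-180 reporter cells stimulated with EGF at its EC50 level; % is scaled to controls: 0 for no effect and ±100 for the full control effect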). The method in brief: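 AP-1-bla ME-180 cells, Opti-MEM + 0.5% dialyzed FBS, plated overnight 37 °C. Cpd titration + EC50 EGF, 5 h 37 °C. CCF4 2.5 h RT; ex 405, em 460/530 ratio → %activity, AC50.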
The nature of test [11]: Stat Signaling Pathway (AID 446; active = well fitted curve in either direction with a large enough effect, not every such curve was filed as active;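 also: ME-180 cervical cancer cells given 40 pM IL-6 alongside compound; SIE-controlled beta-lactamase reporter measured as 460/530 nm FRET emission ratio; % is scaled to controls: 0 for no effect and ±100 for the full control effect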). The procedure, abridged: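 Normalization used AC90 stimulation (300 pM IL-6) and AC90 inhibition (125 nM pan-JAK inhibitor at 40 pM IL-6). The underlying signal is SIE-driven beta-lactamase in ME-180 cells after 5 h IL-6 exposure with compound.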
Test [12] deals with 3',5'-cyclic-AMP phosphodiesterase 4B (Homo sapiens) (UniProt Q07343). The experiment in a line: qHTS Assay for Inhibitors of PDE-IV (AID 607; active = well fitted activation curve with a large enough effect in the main read-out, with a control signal flat, not every such curve was filed as active; also: % of control where 0% means no effect). The procedure, abridged: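 HEK293 ACTOne cells with CNG channel (1000/well), endogenous PDE4; membrane potential dye, compounds up to 22.9 uM final. Fluorescence Ex 535/Em 590; RO 20-1724 (100 uM final) as reference.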
3',5'-cyclic-AMP phosphodiesterase 4B (Homo sapiens), sequence (Q07343 whole entry, looked up): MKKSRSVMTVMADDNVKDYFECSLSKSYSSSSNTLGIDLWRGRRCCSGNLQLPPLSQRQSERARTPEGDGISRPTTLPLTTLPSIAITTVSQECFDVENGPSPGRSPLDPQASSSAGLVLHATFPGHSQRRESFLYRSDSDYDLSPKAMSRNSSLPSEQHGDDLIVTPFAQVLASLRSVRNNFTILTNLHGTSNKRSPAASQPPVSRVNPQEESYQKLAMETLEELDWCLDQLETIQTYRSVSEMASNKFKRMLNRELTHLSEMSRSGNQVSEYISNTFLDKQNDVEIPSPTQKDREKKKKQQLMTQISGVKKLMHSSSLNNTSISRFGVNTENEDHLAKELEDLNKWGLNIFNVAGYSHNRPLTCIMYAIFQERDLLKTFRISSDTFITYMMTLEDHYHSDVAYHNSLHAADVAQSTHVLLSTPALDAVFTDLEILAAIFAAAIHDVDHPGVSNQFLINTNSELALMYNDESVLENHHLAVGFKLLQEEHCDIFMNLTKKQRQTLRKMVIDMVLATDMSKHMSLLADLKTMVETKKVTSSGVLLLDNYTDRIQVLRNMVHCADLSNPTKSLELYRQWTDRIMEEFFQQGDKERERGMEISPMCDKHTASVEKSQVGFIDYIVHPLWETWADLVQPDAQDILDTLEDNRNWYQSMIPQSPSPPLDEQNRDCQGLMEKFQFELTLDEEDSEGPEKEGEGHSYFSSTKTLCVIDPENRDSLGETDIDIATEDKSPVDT
For test [13], the target named is Guanine nucleotide-binding protein G(i) subunit alpha-1 (Homo sapiens) (UniProt P63096). The experiment in a line: qHTS Assay for Inhibitors of RGS12 GoLoco Motif Activity (Green Fluorophore) (AID 879).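 Also: 0% = labeled peptide with Gαi1 and full inhibition = labeled peptide alone without protein; negative values mean loss of peptide binding seen as reduced polarization.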 The procedure, abridged: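 A drop in FITC polarization marked displacement of the FITC-tagged RGS12 GoLoco peptide (10 nM) from Gαi1 (50 nM). Compounds were incubated 10 min at room temperature in Tris pH 7.5 buffer containing 150 mM NaCl, 0.1 mM GDP and 0.05% NP40; unlabeled peptide titration served as control.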

For test [14], the target named is Cytochrome P450 2D6 (Homo sapiens) (UniProt P10635). Description: qHTS Assay for Inhibitors and Substrates of Cytochrome P450 2D6 (AID 891).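 Also: luciferin methyl ether substrate demethylated by CYP2D6 with NADPH regeneration; % is scaled to controls: 0 for no effect and ±100 for the full control effect; nearly all actives have a fitted effect of over 60% in size.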 The procedure, abridged: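 Luminescent read-out of luciferin formed by 5 nM human CYP2D6 demethylating 30 uM Luciferin-ME EGE (Km level) over 60 min at room temperature after NADPH regeneration addition. Data normalized to full inhibition by 1.43 uM quinidine.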
Cytochrome P450 2D6 (Homo sapiens), sequence (P10635 whole entry, looked up): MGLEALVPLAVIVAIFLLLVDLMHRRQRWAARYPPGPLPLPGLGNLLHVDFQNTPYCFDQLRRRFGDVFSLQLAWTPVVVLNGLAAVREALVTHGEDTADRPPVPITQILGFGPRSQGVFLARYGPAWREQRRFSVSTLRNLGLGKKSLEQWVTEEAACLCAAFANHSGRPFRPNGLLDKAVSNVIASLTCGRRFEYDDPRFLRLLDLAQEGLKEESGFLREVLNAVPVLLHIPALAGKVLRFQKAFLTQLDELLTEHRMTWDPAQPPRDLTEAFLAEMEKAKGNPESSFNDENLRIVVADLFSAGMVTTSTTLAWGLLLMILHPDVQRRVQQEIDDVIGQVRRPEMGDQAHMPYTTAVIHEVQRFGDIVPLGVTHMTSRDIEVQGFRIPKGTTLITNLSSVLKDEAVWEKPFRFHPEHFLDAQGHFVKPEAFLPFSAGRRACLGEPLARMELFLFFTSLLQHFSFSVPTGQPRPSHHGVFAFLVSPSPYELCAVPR

The target of test [15] is Pyruvate kinase (Leishmania mexicana) (UniProt Q27686). The experiment in a line: qHTS Validation Assay for Inhibitors of Leishmania Mexicana Pyruvate Kinase (AID 945).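 Also: 0% = DMSO only neutral control wells.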 The method in brief: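 An endpoint luciferase assay: 0.2 nM LmPYK E451W turns over 0.5 mM PEP with 0.1 mM ADP for 1 h at room temperature, pH 7.2, before PKLight addition. Values are normalized to DMSO-only wells.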
Pyruvate kinase (Leishmania mexicana), sequence (Q27686 2-499 E452W): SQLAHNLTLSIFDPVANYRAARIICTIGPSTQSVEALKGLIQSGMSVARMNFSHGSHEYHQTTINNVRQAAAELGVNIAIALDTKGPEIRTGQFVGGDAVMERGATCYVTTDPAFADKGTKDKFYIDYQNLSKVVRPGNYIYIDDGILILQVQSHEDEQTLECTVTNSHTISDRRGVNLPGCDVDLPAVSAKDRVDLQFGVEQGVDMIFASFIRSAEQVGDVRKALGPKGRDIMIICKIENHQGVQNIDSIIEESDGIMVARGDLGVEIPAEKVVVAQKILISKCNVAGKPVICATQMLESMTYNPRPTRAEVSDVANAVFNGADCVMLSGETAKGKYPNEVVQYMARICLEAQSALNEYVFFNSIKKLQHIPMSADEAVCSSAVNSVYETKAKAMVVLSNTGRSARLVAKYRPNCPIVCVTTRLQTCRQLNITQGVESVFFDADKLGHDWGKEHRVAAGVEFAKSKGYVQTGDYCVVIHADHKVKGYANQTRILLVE

In test [16] the target is Pyruvate kinase PKM (Homo sapiens) (UniProt P14618). The experiment in a line: qHTS Assay for Activators of Human Muscle Pyruvate Kinase (AID 954; active = well fitted curve in the direction sought with a large enough effect, not every such curve was filed as active;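 also: 0% = uninhibited enzyme and -100% = no enzyme or full thiadiazolimine inhibition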). The procedure, abridged: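 Compound pinned into substrate mix (0.5 mM PEP, 0.1 mM ADP), then 0.1 nM PKM2 added; 1 h, RT. Stop/detection luciferase reagent added, luminescence read. Normalized to no-inhibition and no-enzyme or reference-inhibitor controls.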

For test [17], the target named is Alpha-galactosidase A (Homo sapiens) (UniProt P06280). Description: Counterscreen for Glucocerebrosidase Inhibitors: qHTS Assay for Human alpha-Galactosidase at pH 4.5 (AID 992). Also: 0% is about no effect. The procedure, abridged: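 Steps: enzyme (2 nM final), then compound across 0.7 nM to 77 uM, then 80 uM fluorogenic galactopyranoside substrate; incubate 20 min at room temperature; quench at pH 10; measure fluorescence at 365/440 nm.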
Alpha-galactosidase A (Homo sapiens), sequence (P06280 whole entry, looked up): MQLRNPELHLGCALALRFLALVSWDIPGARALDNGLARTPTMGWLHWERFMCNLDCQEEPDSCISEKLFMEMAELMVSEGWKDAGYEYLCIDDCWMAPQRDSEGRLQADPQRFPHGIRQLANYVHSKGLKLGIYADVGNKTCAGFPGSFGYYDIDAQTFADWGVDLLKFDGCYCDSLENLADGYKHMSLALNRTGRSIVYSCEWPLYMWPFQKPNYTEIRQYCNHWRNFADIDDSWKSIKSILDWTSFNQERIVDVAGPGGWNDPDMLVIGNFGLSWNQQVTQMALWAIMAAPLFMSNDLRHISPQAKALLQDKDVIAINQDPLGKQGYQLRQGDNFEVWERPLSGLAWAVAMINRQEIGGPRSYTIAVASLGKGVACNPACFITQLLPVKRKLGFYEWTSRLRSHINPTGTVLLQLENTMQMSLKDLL

In test [18] the target is alpha-glucosidase (Oryza sativa, rice) (UniProt Q653V4). Description: Counterscreen for Glucocerebrosidase Inhibitors: qHTS Assay for Rice alpha-Glucosidase at pH 5.0 (AID 997).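 Also: 0% = full activity with enzyme and -100% = basal without enzyme.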 The method in brief:
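Endpoint fluorogenic assay at pH 5.0: compounds (0.7 nM to 77 uM) titrated against 4 nM rice enzyme and 400 uM 4-MU-alpha-glucoside for 20 min at room temperature; NaOH/glycine stop, read ex 365/em 440 nm, Hill-fitted AC50.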

The target in test [19] is Alpha-galactosidase (Coffea arabica) (UniProt Q42656). The experiment in a line: Counterscreen for Glucocerebrosidase Inhibitors: qHTS Assay for Coffee Bean alpha-Galactosidase at pH 5.9 (AID 998).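 Also: plate controls were uninhibited enzyme for no effect and no-enzyme basal signal for full effect.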 The method in brief: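 Fluorogenic 4-MU substrate hydrolysis, 80 uM substrate and 2 nM coffee bean alpha-galactosidase, pH 5.9 citrate buffer, 20 min at room temperature, then NaOH/glycine stop. Titration 0.7 nM–77 uM, normalized to no-enzyme and enzyme controls, AC50 via Hill equation.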
Alpha-galactosidase (Coffea arabica), sequence (Q42656 whole entry, looked up): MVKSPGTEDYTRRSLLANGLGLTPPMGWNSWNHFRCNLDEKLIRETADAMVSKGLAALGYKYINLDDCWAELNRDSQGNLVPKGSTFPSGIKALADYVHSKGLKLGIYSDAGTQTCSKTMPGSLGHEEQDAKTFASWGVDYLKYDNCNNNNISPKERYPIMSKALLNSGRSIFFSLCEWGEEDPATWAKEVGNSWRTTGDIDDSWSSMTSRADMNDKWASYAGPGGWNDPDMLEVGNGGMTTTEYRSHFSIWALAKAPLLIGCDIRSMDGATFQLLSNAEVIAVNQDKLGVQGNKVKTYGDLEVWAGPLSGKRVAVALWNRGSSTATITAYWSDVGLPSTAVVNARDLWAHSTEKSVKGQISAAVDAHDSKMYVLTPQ

Setting [20] is: measured here: cell count channel max response.
Setting [21] is: measured here: lipid channel max response.

Ubiquitin carboxyl-terminal hydrolase 1 (Homo sapiens), sequence (O94782 whole entry, looked up): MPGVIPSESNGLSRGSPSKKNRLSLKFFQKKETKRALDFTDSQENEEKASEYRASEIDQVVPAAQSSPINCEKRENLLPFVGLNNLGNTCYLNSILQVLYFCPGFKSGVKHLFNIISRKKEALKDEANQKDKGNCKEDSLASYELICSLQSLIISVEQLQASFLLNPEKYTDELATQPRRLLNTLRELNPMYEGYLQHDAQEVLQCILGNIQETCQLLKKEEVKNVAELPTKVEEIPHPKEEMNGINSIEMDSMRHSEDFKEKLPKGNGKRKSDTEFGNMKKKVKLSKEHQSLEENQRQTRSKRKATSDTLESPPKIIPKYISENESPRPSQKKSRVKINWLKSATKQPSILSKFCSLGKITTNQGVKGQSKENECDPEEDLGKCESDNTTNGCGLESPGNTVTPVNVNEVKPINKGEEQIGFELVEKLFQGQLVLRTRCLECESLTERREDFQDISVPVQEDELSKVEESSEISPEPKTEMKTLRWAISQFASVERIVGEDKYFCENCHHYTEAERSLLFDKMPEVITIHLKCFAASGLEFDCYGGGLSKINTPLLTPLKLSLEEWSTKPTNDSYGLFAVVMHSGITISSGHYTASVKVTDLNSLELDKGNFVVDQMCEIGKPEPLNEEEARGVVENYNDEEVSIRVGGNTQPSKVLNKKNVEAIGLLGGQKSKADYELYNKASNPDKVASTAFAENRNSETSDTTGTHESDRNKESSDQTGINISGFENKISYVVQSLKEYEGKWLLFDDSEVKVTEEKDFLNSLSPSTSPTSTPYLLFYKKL
Cytochrome P450 1A2 (Homo sapiens), sequence (P05177 whole entry, looked up): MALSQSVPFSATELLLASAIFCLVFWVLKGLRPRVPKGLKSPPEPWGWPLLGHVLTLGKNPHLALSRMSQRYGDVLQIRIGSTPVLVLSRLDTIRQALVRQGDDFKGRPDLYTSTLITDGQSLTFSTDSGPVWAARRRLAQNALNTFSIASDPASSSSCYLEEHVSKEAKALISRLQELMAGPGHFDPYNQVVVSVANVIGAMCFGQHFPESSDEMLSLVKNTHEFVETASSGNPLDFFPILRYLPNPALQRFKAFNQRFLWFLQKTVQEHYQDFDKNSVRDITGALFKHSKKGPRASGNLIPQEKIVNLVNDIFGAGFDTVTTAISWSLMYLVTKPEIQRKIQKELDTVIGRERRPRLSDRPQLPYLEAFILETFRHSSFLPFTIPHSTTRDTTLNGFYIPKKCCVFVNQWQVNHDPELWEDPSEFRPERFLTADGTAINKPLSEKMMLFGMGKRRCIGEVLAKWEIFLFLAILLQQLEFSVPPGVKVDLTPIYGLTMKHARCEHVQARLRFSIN
DNA dC->dU-editing enzyme APOBEC-3G (Homo sapiens), sequence (Q9HC16 whole entry, looked up): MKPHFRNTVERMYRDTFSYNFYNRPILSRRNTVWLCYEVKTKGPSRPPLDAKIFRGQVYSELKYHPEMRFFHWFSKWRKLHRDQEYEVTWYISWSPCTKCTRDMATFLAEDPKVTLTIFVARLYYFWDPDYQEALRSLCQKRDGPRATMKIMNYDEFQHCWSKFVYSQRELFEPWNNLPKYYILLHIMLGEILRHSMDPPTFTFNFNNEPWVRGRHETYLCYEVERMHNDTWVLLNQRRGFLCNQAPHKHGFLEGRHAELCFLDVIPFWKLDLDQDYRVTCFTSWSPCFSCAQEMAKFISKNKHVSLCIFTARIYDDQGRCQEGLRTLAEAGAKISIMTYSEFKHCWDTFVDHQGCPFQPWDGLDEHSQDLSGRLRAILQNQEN

As for `C[C@](N)(CCP(=O)(O)O)C(=O)O`, the Potency in [1] is > 46 µM (inactive). Moreover, the call in [2] was inactive. The activity change, negative = inhibition in test [3] was 6.09% (inactive). Besides, the max response was -23.4% in [3] (setting [20]) and -20.7% in test [3] (setting [21]). In addition, the Potency result in [4], in test [5], in test [6] and in [7] was “inactive” each time.
Take `NC[C@H](CS(=O)(=O)O)c1ccc(Cl)cc1`: the Potency result in test [8], in [6] and in test [7] was “inactive” throughout. Moreover, the Potency in test [9] and in test [1] was > 46 µM (inactive) each time. In addition, the activity change, negative = inhibition in [3] is 3.36% (inactive). The max response was found to be 7.7% in test [3] (setting [20]) and 12% in test [3] (setting [21]).
As for `c1cncc(C2CCCCN2)c1` (configuration not stated), in [3], the activity change, negative = inhibition was 4.14% (inactive). Also, the max response was found to be 15% in test [3] (setting [20]) and 20.8% in [3] (setting [21]). In addition, the Potency result in [4], in test [6] and in test [7] was “inactive” throughout.
For `Cc1ccc(C[N+](C)(C)C)o1`, the Potency in test [1] was > 46 µM (inactive). For the same molecule, the activity change, negative = inhibition in [3] is 4.98% (inactive). Besides, the max response in test [3] (setting [20]) came to 20.9%; in [3] (setting [21]) it was 30.2%. Moreover, the Potency result in test [4], in [5], in [6] and in test [7] was “inactive” in each case.
In the case of `CC(C)(O)[C@@H]1[C@H]2OC(=O)[C@@H]1[C@]1(O)C[C@H]3O[C@]34C(=O)O[C@H]2[C@@]14C` (tested in a mixture with another compound), the Potency in test [1] is > 46 µM (inactive). Also, the activity change, negative = inhibition in test [3] was -0.708% (inactive). For the same molecule, the max response in [3] (setting [20]) was -8.87%; in [3] (setting [21]) it was -11.1%. The Potency result in test [4], in [5], in test [6] and in test [7] was “inactive” throughout.
As to `O=C(O)Cc1cccnc1C(=O)O`, the Potency in test [9] and in test [1] was > 46 µM (inactive) throughout. In addition, in test [3], the activity change, negative = inhibition was 3.53% (inactive). The max response in test [3] (setting [20]) is -8.51%; in [3] (setting [21]), -2.88%. For the same molecule, the Potency entry in [4], in [5], in [6] and in test [7] was “inactive” in each case.
On to `CN1C(=O)CCS(=O)(=O)[C@H]1c1ccc(Cl)cc1`, for which the outcome in test [10], in test [11], in test [2], in [13], in test [15] and in test [16] was inactive. For the same molecule, the molecule was classed as inactive in [17], in test [18] and in test [19]. Further, the Potency result in test [8], in test [12], in test [14], in [6] and in [7] was “inactive” in each case. In addition, the Potency in [9] and in test [1] was > 46 µM (inactive) in each case. The activity change, negative = inhibition in test [3] is -2.49% (inactive). Further, the max response was -1.62% in test [3] (setting [20]) and 2.79% in test [3] (setting [21]).
Turning to `CCCn1c(C)c(C(=O)c2cccc3ccccc23)c2ccccc21`, the Potency in test [8] was 2 µM (active); in test [1], > 46 µM (inactive). In addition, the Potency entry in test [5], in test [6] and in test [7] was “inactive” in each case.
